# Data published in publication PMC7862700, “An all-to-all approach to the identification of sequence-specific readers for epigenetic DNA modifications on cytosine”.
# What was measured:
# Test in all cases: DAPPL (digital affinity profiling via proximity ligation, sequencing); 10 mM Tris-HCl pH 7.5, 50 mM NaCl, 1 mM DTT, 4% glycerol, room temperature, 30 min; GST-TFs on glutathione beads, 16-mer random dsDNA library, 0.1% formaldehyde crosslink after washing; high values mean tight binding
# FLI1 = target: T1, FLI1 (Homo sapiens, UniProt Q01543 1-452); conditions: protein: recombinant; tags: N-terminal GST; dsDNA, one strand shown
# T1 sequence: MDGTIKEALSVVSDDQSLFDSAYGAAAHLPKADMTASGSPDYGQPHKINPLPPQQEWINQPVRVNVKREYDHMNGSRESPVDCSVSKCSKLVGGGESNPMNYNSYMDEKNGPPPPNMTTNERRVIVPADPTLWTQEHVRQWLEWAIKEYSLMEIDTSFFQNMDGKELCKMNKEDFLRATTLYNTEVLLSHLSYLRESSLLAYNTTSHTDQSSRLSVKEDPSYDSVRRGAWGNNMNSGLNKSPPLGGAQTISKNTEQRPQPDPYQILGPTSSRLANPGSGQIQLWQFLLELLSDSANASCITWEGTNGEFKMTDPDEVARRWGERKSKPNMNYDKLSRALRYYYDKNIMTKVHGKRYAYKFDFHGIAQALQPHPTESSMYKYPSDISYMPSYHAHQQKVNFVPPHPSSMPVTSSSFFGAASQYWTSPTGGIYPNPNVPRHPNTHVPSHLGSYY
# In short: (§1)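 Pools were built from human transcription factors expressed in yeast as GST fusions, captured on glutathione beads and DNA-barcoded, along with a tag-only sample. Incubation with 200 nmole of a 16-mer random double-stranded DNA library lasted 30 min at room temperature in Tris/NaCl/DTT/glycerol buffer, and was followed by washing, 0.1% formaldehyde crosslinking, proximity ligation, PCR amplification and Illumina NextSeq500 sequencing. Binding signal is the quotient of each hexamer's read frequency for a factor and its frequency for the tag-only sample.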
# ELK1 = target: T2, ELK1 (Homo sapiens, UniProt P19419 1-428); conditions: protein: recombinant; tags: N-terminal GST; dsDNA, one strand shown
# T2 sequence: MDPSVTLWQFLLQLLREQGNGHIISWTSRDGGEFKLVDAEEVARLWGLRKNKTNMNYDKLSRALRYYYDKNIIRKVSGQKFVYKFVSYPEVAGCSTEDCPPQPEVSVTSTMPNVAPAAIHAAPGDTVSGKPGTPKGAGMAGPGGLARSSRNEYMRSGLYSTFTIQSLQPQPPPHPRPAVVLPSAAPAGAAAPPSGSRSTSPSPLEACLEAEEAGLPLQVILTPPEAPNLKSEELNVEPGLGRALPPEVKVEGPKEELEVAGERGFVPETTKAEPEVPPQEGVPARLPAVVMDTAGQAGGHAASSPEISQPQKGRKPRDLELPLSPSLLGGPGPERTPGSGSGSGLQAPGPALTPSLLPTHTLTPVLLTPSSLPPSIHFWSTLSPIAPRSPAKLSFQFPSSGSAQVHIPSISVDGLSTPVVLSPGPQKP
# In short: as §1
# GABPA = target: T3, GABPA (Homo sapiens, UniProt Q06546 1-454); conditions: protein: recombinant; tags: N-terminal GST; dsDNA, one strand shown
# T3 sequence: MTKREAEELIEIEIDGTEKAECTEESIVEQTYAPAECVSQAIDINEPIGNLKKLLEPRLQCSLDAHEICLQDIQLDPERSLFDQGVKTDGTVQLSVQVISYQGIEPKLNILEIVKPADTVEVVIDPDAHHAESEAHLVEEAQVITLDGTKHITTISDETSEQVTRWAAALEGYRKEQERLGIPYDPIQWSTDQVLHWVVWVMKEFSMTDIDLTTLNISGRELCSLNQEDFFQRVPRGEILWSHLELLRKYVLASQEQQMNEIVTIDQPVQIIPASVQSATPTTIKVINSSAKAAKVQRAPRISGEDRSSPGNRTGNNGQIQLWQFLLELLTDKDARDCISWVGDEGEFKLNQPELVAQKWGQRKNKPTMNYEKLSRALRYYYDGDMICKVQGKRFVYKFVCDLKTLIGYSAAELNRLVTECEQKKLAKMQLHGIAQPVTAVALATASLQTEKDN
# In short: as §1
# ERG = target: T4, ERG (Homo sapiens, UniProt P11308 1-479); conditions: protein: recombinant; tags: N-terminal GST; dsDNA, one strand shown
# T4 sequence: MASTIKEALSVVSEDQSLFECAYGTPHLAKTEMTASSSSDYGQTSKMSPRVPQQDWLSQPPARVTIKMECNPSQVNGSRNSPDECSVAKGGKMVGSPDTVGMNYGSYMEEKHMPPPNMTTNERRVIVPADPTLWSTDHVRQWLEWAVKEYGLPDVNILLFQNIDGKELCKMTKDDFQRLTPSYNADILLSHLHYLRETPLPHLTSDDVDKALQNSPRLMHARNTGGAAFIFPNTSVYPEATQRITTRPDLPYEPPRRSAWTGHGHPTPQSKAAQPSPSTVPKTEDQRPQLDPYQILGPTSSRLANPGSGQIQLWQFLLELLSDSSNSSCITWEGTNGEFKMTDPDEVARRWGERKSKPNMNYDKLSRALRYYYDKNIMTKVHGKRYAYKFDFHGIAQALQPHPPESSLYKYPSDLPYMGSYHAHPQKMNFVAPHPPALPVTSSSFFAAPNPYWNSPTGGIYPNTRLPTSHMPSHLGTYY
# In short: as §1
# ELF1 = ELF1 (Homo sapiens, UniProt P32519 1-619); conditions: protein: recombinant; tags: N-terminal GST; dsDNA, one strand shown
# In short: as §1
# EHF = target: T5, EHF (Homo sapiens, UniProt Q9NZC4 1-300); conditions: protein: recombinant; tags: N-terminal GST; dsDNA, one strand shown
# T5 sequence: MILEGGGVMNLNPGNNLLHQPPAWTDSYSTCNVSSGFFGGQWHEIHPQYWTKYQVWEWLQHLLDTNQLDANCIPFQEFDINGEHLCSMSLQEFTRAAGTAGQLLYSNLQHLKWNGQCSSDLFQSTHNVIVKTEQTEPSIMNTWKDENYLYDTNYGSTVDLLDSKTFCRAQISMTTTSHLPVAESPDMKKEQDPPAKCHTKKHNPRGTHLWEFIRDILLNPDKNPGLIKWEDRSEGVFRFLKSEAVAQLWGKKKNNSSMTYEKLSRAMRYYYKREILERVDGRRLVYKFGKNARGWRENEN
# In short: as §1
# SPI1 = SPI1 (Homo sapiens, UniProt P17947 1-270); conditions: protein: recombinant; tags: N-terminal GST; dsDNA, one strand shown
# In short: as §1
# SPIB = SPIB (Homo sapiens, UniProt Q01892 1-262); conditions: protein: recombinant; tags: N-terminal GST; dsDNA, one strand shown
# In short: as §1
# ELK3 = target: T6, ELK3 (Homo sapiens, UniProt P41970 1-407); conditions: protein: recombinant; tags: N-terminal GST; dsDNA, one strand shown
# T6 sequence: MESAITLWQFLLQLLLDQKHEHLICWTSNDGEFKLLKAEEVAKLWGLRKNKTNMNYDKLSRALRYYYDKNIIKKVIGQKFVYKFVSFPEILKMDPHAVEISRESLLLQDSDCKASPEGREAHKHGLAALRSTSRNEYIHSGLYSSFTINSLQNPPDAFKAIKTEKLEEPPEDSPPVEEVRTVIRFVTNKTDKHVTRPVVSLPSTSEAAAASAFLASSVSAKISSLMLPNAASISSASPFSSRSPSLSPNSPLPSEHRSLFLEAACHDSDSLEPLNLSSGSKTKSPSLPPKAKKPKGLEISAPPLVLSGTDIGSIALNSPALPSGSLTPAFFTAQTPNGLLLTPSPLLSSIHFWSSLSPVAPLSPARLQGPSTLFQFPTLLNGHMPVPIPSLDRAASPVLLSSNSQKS
# In short: as §1
# FEV = target: T7, FEV (Homo sapiens, UniProt Q99581 1-238); conditions: protein: recombinant; tags: N-terminal GST; dsDNA, one strand shown
# T7 sequence: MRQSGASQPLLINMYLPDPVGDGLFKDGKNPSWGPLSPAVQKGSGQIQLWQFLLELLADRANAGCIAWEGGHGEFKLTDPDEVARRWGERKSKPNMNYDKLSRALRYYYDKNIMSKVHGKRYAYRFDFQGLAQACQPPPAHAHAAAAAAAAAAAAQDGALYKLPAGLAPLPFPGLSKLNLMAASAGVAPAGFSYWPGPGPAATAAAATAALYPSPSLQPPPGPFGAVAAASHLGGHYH
# In short: as §1
# ETV5 = ETV5 (Homo sapiens, UniProt P41161 1-510); conditions: protein: recombinant; tags: N-terminal GST; dsDNA, one strand shown
# In short: as §1
# HSF1 = HSF1 (Homo sapiens, UniProt Q00613 1-529); conditions: protein: recombinant; tags: N-terminal GST; chain copies: 3; dsDNA, one strand shown
# In short: as §1
# SPIC = target: T8, SPIC (Homo sapiens, UniProt Q8N5J4 1-248); conditions: protein: recombinant; tags: N-terminal GST; dsDNA, one strand shown
# T8 sequence: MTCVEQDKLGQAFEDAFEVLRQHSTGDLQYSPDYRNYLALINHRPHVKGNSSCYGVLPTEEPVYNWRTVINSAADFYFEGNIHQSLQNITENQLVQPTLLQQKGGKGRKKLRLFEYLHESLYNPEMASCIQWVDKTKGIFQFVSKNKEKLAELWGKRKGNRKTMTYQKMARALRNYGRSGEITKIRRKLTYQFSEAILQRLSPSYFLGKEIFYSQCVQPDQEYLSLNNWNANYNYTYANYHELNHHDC
# In short: as §1
# ELF4 = ELF4 (Homo sapiens, UniProt Q99607 1-663); conditions: protein: recombinant; tags: N-terminal GST; dsDNA, one strand shown
# In short: as §1
# ELK4 = target: T9, ELK4 (Homo sapiens, UniProt P28324-2 1-405); conditions: protein: recombinant; tags: N-terminal GST; dsDNA, one strand shown
# T9 sequence: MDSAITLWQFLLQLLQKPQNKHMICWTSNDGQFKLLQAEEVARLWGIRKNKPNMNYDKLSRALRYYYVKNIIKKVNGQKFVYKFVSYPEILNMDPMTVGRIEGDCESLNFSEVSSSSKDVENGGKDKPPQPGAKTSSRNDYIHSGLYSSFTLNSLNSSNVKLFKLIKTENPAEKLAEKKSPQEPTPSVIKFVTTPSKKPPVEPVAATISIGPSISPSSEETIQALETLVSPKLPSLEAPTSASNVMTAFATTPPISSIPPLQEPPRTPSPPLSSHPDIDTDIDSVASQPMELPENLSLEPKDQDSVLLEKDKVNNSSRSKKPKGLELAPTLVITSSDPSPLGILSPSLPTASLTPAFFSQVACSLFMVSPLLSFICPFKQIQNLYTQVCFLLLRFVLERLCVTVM
# In short: as §1
# ETV2 = target: T10, ETV2 (Homo sapiens, UniProt O00321 1-342); conditions: protein: recombinant; tags: N-terminal GST; dsDNA, one strand shown
# T10 sequence: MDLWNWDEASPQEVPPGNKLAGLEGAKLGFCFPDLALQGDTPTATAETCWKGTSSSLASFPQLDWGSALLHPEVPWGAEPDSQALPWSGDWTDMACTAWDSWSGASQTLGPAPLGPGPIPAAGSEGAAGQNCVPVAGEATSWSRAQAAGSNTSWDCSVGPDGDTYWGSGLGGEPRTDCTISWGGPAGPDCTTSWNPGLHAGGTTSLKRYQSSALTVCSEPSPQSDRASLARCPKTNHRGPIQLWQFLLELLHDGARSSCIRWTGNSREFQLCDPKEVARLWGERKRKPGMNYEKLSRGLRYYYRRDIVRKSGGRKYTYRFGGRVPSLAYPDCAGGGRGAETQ
# In short: as §1
# ELF3 = target: T11, ELF3 (Homo sapiens, UniProt P78545 1-371); conditions: protein: recombinant; tags: N-terminal GST; dsDNA, one strand shown
# T11 sequence: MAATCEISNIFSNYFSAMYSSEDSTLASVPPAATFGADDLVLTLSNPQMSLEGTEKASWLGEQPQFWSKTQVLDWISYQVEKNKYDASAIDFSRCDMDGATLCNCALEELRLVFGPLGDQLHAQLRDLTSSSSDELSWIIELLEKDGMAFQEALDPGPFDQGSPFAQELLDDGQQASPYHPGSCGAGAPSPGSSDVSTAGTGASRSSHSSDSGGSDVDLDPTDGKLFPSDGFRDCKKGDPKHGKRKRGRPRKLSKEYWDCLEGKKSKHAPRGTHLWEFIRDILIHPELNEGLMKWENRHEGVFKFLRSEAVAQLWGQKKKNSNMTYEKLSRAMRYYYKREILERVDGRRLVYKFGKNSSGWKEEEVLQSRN
# In short: as §1
# ETV1 = ETV1 (Homo sapiens, UniProt P50549 1-477); conditions: protein: recombinant; tags: N-terminal GST; dsDNA, one strand shown
# In short: as §1
# Sequence of ETV5 (P41161 whole entry): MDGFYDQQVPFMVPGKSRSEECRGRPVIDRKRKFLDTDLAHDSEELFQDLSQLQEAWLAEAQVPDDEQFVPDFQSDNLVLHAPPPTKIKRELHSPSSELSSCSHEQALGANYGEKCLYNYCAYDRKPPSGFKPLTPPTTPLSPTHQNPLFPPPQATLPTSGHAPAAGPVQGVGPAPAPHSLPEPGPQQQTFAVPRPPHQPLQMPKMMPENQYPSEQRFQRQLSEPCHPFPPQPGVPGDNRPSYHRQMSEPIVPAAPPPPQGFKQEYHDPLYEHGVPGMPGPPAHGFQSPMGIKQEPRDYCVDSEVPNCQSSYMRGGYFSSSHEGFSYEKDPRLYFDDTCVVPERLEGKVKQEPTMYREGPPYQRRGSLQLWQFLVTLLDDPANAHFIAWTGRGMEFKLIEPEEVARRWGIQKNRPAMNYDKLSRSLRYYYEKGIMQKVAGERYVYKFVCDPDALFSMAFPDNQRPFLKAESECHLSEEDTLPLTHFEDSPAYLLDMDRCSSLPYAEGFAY
# Sequence of HSF1 (Q00613 whole entry): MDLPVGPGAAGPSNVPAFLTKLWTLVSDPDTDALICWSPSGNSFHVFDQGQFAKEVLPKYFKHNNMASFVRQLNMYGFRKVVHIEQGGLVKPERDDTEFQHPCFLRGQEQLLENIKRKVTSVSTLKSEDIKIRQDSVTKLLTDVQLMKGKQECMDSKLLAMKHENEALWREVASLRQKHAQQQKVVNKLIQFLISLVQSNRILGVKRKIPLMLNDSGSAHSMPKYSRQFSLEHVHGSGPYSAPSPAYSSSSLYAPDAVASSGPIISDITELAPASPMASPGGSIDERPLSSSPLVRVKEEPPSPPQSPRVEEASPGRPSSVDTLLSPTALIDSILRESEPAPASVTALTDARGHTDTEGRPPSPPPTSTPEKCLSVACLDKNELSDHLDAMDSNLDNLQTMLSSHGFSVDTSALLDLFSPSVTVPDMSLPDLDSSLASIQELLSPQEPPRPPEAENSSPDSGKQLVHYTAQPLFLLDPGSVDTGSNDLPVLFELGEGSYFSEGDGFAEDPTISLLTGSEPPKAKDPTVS
# Sequence of ELF4 (Q99607 whole entry): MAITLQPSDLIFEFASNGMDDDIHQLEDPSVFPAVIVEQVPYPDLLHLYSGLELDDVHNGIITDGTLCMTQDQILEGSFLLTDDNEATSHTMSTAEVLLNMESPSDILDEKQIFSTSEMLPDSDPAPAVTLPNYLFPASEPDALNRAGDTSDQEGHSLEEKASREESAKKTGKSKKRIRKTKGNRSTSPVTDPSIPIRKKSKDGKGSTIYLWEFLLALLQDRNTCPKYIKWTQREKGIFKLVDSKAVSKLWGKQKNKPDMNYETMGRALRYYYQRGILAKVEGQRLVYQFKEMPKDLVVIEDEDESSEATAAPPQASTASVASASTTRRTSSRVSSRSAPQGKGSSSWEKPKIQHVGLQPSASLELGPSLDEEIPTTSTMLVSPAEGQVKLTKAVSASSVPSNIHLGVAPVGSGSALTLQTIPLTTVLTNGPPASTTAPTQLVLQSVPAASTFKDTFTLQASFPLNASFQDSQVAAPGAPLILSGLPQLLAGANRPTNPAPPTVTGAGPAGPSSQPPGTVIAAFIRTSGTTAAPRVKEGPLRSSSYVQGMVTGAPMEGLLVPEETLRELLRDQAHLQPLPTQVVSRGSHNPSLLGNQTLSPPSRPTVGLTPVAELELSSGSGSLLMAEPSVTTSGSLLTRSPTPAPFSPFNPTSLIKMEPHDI
# Sequence of SPIB (Q01892 whole entry): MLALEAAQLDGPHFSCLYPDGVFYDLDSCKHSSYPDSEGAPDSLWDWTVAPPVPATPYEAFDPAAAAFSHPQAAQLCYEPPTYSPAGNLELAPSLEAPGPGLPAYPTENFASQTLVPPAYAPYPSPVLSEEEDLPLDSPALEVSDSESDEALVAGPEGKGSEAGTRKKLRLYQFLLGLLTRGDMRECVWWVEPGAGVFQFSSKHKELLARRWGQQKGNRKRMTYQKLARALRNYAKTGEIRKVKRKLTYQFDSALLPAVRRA
# Sequence of ETV1 (P50549 whole entry): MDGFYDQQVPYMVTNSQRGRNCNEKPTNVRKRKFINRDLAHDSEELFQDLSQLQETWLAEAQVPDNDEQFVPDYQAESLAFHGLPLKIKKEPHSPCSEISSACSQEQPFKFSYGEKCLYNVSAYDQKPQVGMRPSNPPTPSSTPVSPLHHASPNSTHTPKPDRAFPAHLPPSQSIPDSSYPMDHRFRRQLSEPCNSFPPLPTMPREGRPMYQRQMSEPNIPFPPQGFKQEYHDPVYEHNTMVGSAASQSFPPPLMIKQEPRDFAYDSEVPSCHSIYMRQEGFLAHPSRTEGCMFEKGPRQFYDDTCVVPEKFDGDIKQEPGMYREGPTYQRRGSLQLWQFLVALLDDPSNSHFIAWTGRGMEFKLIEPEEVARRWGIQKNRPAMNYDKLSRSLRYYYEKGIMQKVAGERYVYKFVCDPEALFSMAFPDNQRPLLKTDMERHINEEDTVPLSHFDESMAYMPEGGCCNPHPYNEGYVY
# Sequence of ELF1 (P32519 whole entry): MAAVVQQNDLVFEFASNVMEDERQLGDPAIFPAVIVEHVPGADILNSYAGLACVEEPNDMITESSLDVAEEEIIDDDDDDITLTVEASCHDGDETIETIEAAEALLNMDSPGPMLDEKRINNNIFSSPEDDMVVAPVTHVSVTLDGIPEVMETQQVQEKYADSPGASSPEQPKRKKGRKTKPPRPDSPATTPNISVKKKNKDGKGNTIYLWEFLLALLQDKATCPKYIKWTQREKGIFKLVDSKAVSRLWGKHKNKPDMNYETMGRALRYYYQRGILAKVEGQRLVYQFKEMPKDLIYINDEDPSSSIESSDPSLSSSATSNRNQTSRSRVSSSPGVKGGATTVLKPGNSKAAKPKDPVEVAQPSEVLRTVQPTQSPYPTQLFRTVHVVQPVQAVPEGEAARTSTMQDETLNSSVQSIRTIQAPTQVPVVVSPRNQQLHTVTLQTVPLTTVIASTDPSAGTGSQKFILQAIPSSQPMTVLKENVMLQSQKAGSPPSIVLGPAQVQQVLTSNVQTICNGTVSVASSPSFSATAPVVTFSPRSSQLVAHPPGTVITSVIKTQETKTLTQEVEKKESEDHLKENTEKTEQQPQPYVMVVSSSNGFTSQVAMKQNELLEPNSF
sequence,measurement,setting,value
CCACTC,binding signal,FLI1,"1.23 fold enrichment (6-mer frequency, TF over GST control)"
same,binding signal,ELK1,"1.32 fold enrichment (6-mer frequency, TF over GST control)"
same,binding signal,GABPA,"1.29 fold enrichment (6-mer frequency, TF over GST control)"
same,binding signal,ERG,"1.19 fold enrichment (6-mer frequency, TF over GST control)"
same,binding signal,ELF1,"1.28 fold enrichment (6-mer frequency, TF over GST control)"
same,binding signal,EHF,"1.16 fold enrichment (6-mer frequency, TF over GST control)"
same,binding signal,SPI1,"1.09 fold enrichment (6-mer frequency, TF over GST control)"
same,binding signal,SPIB,"1.16 fold enrichment (6-mer frequency, TF over GST control)"
same,binding signal,ELK3,"1.3 fold enrichment (6-mer frequency, TF over GST control)"
same,binding signal,FEV,"1.27 fold enrichment (6-mer frequency, TF over GST control)"
same,binding signal,ETV5,"1.23 fold enrichment (6-mer frequency, TF over GST control)"
same,binding signal,HSF1,"1.05 fold enrichment (6-mer frequency, TF over GST control)"
same,binding signal,SPIC,"1.27 fold enrichment (6-mer frequency, TF over GST control)"
same,binding signal,ELF4,"1.29 fold enrichment (6-mer frequency, TF over GST control)"
same,binding signal,ELK4,"1.49 fold enrichment (6-mer frequency, TF over GST control)"
same,binding signal,ETV2,"1.18 fold enrichment (6-mer frequency, TF over GST control)"
same,binding signal,ELF3,"1.14 fold enrichment (6-mer frequency, TF over GST control)"
same,binding signal,ETV1,"1.17 fold enrichment (6-mer frequency, TF over GST control)"
